The values below come from PubChem BioAssay AID720606 (Broad Institute, 2013).

Records with an inconclusive call do not appear. Calls of active or inactive are those of the source.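 How the source made its calls: active means all three timepoint tests show falling viability with half-maximal potency at or below twice the top dose; inconclusive means timepoint tests disagree on the call; inactive means all timepoint tests inactive.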

A short description of the test: LOX IMVI melanoma resazurin viability loss, dose response, HRAS target identification, cell-based, Alamar Blue fluorescence, 8/24/48 h, dry powder (AID 720606). (In general: Resazurin is reduced to fluorescent resorufin, in cell work by metabolically active cells.)

For the compound `CCC(=O)N(c1ccc(OC)c(Cl)c1)C(C(=O)NCCc1ccccc1)c1cccs1` (configuration not stated), the result was inactive. On to `Cc1onc(C(=O)N2CCN(C(c3ccncc3)c3ccncc3)CC2)c1[N+](=O)[O-]`, for which the outcome was inactive.
